Most compounds without a hit are left out; they make up all but 1.2% or so of the library.
TcdB GH inh = inhibitors of Clostridioides difficile toxin B glycohydrolase | P18177 | TcdB glycohydrolase enzymatic assay, plate reader | inhibition, % at 9.99 µM | 350,000 compounds, 0.24% hits | AID 652162; in the data active = inhibition above about 10%
Target sequence (P18177 whole entry, looked up): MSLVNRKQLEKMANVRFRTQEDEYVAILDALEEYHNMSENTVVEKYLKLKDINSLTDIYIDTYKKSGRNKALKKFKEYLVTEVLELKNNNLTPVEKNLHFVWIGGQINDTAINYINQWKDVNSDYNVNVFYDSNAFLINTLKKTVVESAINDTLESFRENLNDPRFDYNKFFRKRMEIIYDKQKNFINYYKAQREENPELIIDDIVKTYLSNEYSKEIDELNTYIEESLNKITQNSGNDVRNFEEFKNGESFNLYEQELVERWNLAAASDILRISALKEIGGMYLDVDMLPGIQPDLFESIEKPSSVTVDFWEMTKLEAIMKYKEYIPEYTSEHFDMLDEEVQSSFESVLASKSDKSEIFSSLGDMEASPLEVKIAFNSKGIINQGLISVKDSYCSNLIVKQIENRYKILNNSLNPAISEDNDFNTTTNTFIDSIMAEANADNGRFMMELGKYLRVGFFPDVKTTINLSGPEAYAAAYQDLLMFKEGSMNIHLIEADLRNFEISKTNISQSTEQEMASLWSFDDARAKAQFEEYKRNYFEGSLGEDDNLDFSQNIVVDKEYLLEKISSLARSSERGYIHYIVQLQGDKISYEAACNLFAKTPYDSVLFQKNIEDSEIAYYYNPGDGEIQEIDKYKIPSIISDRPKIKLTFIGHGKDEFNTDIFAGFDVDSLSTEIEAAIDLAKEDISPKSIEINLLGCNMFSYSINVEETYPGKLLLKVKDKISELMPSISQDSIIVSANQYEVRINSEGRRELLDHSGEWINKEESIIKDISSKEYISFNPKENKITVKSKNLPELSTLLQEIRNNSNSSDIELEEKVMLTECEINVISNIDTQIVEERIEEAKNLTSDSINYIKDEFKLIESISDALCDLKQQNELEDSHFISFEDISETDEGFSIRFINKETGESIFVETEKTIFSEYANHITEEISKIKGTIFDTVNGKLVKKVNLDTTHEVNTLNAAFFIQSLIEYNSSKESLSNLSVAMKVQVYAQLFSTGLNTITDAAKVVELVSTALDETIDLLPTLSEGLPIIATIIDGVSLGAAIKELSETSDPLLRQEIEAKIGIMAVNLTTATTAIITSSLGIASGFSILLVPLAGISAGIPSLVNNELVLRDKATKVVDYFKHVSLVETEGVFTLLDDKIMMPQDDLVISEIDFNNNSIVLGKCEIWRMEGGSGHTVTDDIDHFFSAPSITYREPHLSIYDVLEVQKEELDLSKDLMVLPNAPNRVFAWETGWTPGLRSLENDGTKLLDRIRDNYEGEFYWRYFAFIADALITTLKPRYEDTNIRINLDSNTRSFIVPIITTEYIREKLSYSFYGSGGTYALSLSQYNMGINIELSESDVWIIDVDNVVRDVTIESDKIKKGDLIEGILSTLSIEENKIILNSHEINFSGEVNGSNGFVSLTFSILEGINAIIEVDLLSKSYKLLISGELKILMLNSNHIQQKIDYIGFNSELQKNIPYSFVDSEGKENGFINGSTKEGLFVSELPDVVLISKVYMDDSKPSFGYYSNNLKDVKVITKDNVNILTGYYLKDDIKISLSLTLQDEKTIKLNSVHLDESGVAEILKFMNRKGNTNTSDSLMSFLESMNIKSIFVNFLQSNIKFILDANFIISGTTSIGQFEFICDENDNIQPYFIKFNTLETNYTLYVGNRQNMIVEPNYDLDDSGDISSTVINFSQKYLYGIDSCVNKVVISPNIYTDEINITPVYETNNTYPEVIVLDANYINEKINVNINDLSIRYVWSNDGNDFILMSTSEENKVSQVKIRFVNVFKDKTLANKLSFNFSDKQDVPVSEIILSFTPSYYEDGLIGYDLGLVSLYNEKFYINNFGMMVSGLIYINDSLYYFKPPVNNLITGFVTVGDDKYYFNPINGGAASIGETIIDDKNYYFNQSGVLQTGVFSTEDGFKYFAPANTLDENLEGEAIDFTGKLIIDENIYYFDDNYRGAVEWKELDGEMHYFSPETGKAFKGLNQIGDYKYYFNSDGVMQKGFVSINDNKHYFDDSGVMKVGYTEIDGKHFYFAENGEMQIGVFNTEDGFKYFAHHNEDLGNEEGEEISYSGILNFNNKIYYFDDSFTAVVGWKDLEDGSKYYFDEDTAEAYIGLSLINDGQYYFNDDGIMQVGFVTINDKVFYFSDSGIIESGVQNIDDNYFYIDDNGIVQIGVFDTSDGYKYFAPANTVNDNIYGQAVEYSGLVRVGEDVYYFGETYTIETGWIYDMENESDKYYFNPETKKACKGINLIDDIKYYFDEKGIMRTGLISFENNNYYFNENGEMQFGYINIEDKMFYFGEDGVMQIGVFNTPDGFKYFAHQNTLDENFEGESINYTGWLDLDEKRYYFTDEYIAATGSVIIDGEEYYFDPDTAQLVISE
PrP UTR inh = inhibition of PrP 5' UTR reporter expression; cell-based PrP 5' UTR mRNA reporter, plate reader; inhibition, % (concentration not given with the values); 340,000 compounds, 0.35% hits; AID 488862; in the data active = inhibition above about 52%; also: 0 = median of the neutral control wells
Sa ugtP lethal = kills S. aureus RN4220 lacking UgtP; growth inhibition, % (concentration not given with the values); S. aureus RN4220 ugtP deletion, OD600 growth, 16 h; AID 1259309; 330,000 compounds, 0.54% hits; in the data active = growth inhibition above about 68%;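 also: plate controls were untreated wells for no effect and antibiotic for full effect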
RN4220 kill = kills Staphylococcus aureus RN4220 | AID 1259311 | inhibition, % (test concentration not listed) | 330,000 compounds, 0.33% hits | S. aureus RN4220 growth, OD600, 16 h; in the data active = inhibition above about 85%;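 also: plate controls were untreated cells for no effect and reference antibiotic for full effect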
PfHsp40 rescue = rescue of PfHsp40-mediated yeast toxicity; 340,000 compounds, 0.68% hits; growth rescue, % at 12.5 µM; S. cerevisiae expressing PfHsp40, growth rescue, ATP luminescence; in the data active = growth rescue above about 28%, passing the limit was not always enough;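 also: yeast W303a lacking pdr1 and pdr3 grown in galactose medium; growth measured after three days at 30 °C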
Starred values were filed as active, the others as inactive; ? = inconclusive; nt = no result given.

SMILES	TcdB GH inh	PrP UTR inh	Sa ugtP lethal	RN4220 kill	PfHsp40 rescue
O=C(Nc1ccccc1)NC1(C(=O)NCc2ccc3c(c2)OCO3)CCCCC1	nt	10	100*	9	0
O=C(C[C@@H]1C=C[C@H](NC(=O)c2ccc(F)cc2)[C@H](CO)O1)NCCc1ccccc1	1	nt	nt	nt	nt
Cc1cc(F)ccc1S(=O)(=O)N(C(=O)c1ccncc1)c1ccc(OC(=O)c2ccncc2)cc1	0	-16	5	4	422*
O=C(Nc1cccc(-c2csc(Nc3ccc(Cl)cc3)n2)c1)c1cccc(C(F)(F)F)c1	-2	-19	76	89*	?
CCCCCn1c(=O)c(C(=O)Nc2nc3ccccc3[nH]2)c(O)c2ccccc21	1	-9	101*	83	2
CC(=NNC(=O)CCC(=O)Nc1ccc(Br)cc1)c1ccc(Br)cc1	nt	nt	2	-2	nt
COC(=O)c1cnn(-c2ccc(F)cc2F)c1/C=N/NC(=S)NC(C)(C)C	1	-20	nt	nt	5
O=C(C1CC1)N1[C@@H](CO)[C@@H]2c3ccccc3N(S(=O)(=O)c3ccc(F)cc3)C[C@@H]21	1	nt	nt	nt	nt
CCn1c(=O)c(C(=O)NNC(=O)Cc2ccccc2)c(O)c2ccccc21	1	-28	-4	15	-1
CCCC#Cc1cnc2c(c1)C(=O)N([C@@H](C)CO)C[C@@H](C)[C@H](CN(C)C(=O)c1ccc3c(c1)OCO3)O2	0	nt	nt	nt	nt
O=c1c2ccccc2nc(/C=C/c2ccc3c(c2)OCO3)n1-c1cccc(O)c1	nt	-15	93*	96*	1
Nc1nc(N(Cc2ccccc2)Cc2ccccc2)nc(C(F)(F)F)n1	1	nt	98*	7	3
Cc1ccc(S(=O)(=O)N2CCOC23CCN(C(=O)c2cc(Cl)ccc2Cl)CC3)cc1	0	-13	-7	-5	91*
CC1CN(c2cc(-c3ccccc3)c3ccccc3n2)CC(C)O1 (stereo not drawn)	0	1	12	2	-1
Cc1nc(Sc2ccccc2)c(C#N)c(C)c1[N+](=O)[O-]	0	-21	nt	nt	27*
COc1nc(Nc2nc3ccccc3c(=O)[nH]2)nc2ccc(C)cc12	2	49	100*	100*	-2
O=[N+]([O-])c1ccc(-[n+]2c(-c3ccccc3)cc(-c3ccccc3)cc2-c2ccccc2)cc1	0	-18	-5	-1	0
C=CCNC(=O)c1n[nH]c2c1CC(C(C)(C)CC)CC2 (stereo not drawn)	1	-3	9	6	96*
C[C@@H]1CN([C@H](C)CO)C(=O)c2cc(NC(=O)Cn3cnnn3)ccc2O[C@H]1CN(C)Cc1ccc(C(=O)O)cc1	-1	nt	nt	nt	nt
CCn1c(SCC(=O)Nc2nc(-c3ccc(C)cc3)cs2)nnc1-c1ccccc1	nt	-5	4	-9	0
CSc1ccccc1C(=O)Nc1nc2ccccc2[nH]1	1	-91	2	-2	0
COC(=O)CCC(=O)Nc1sc(C)c(C)c1C(N)=O	nt	-3	-3	-8	2
COc1cccc(C2CN(c3ccc(F)cc3F)N=C2c2cccs2)c1OC (stereo not drawn)	nt	-11	88*	-14	0
COCC#Cc1ccc2c(c1)O[C@H](CN(C)C(=O)CN(C)C)[C@H](C)CN([C@H](C)CO)S2(=O)=O	0	nt	nt	nt	nt
CCN(C[C@H]1[C@@H](c2ccccc2)[C@H](CO)N1C(=O)COC)S(C)(=O)=O	2	nt	nt	nt	nt
SMILES	TcdB GH inh	PrP UTR inh	Sa ugtP lethal	RN4220 kill	PfHsp40 rescue
Clc1ccc(COC(Cn2ccnc2)c2ccc(Cl)cc2Cl)c(Cl)c1 (stereo not drawn)	1	-18	100*	100*	91*
COc1ccc(C(NC(C)=O)c2cc(Cl)c3cccnc3c2O)cc1 (stereo not drawn)	11*	-3	-3	5	2
COC(=O)c1cccc2c1-c1ccccc1/C2=N/O	nt	-10	nt	nt	331*
Cc1ccc(S(=O)(=O)N(C)C[C@@H]2Oc3ccc(NS(=O)(=O)c4cccs4)cc3CC(=O)N([C@@H](C)CO)C[C@H]2C)cc1	-1	nt	nt	nt	nt
Clc1ccc(SCNc2ccccc2Cl)cc1	0	-22	88*	3	0
Cc1cc(NN=Cc2ccc(Br)cc2)nc(-n2nc(C)cc2C)n1	nt	nt	-25	6	nt
O=C([O-])c1cc(-c2ccccc2)cc(-c2ccccc2)[n+]1CCc1ccc(Cl)cc1	-3	-5	100*	88*	1
COc1ccc(-c2[nH]ncc2N=Nc2ccccc2)cc1	1	-42	22	-13	50*
Cc1nnc(N/N=C/c2cccc(OCc3ccc(Cl)c(Cl)c3)c2)n1N	nt	-11	nt	nt	38*
Oc1ccccc1O	0	-23	11	12	-1
CC(C)COC(=O)CCn1[nH]c(=O)c2ccccc2c1=O	nt	-12	-3	7	0
Cc1ccc([N+](=O)[O-])cc1N(CC(=O)Nc1ccc(S(=O)(=O)Nc2cccc(C(F)(F)F)c2)cc1)S(C)(=O)=O	nt	-7	78	88*	1
C[C@@H]1CN([C@@H](C)CO)C(=O)Cc2cc(NC(=O)Cc3cn(C)c4ccccc34)ccc2O[C@H]1CN(C)S(=O)(=O)c1ccccc1	1	nt	nt	nt	nt
O=C(O)CN1C(=O)/C(=C\c2cc(Br)ccc2OCc2ccccc2Cl)SC1=S	-2	-15	60	16	0
O=[N+]([O-])c1cccnc1N1CCC(c2cc(-c3cccc(C(F)(F)F)c3)n[nH]2)CC1	nt	-13	90*	8	14
CCNC(=O)C[C@@H]1C=C[C@@H](NC(=O)C2CC2)[C@H](CO)O1	-1	nt	nt	nt	nt
COc1ccc(-c2sc3ccccc3c2C#CCO)cc1	0	-12	nt	nt	31*
CC(=O)c1cccc(NC(=O)c2ccc([N+](=O)[O-])o2)c1	2	-27	91*	43	0
CC(=O)Nc1cc(-c2ccc(F)cc2)[nH]n1	11*	-13	8	7	0
O=C1C=C(c2ccccc2)CC(c2ccc(Cl)cc2)C1 (stereo not drawn)	nt	nt	-11	-3	nt
C[C@H](CO)N1C[C@H](C)[C@H](CN(C)S(C)(=O)=O)Oc2ccc(N(C)C)cc2C1=O	-4	nt	nt	nt	nt
C/C(C=NNC(=O)c1ccncc1)=C\c1ccc(C(C)C)cc1	nt	nt	37	11	nt
COc1cc(C=NNC(=O)c2cc(-c3c(C)nn(-c4ccccc4)c3C)n[nH]2)ccc1O	nt	nt	95*	62	nt
C=CC(n1cncn1)C(O)(c1ccccc1)c1ccccc1 (stereo not drawn)	0	-20	-1	8	146*
CC1(C)CC[C@]2(C(=O)O)CC[C@]3(C)C(=CC[C@@H]4[C@@]5(C)CC[C@H](O)C(C)(C)[C@@H]5CC[C@]43C)[C@@H]2C1	0	-7	nt	nt	1
O=C(C[C@@H]1CC[C@H](NS(=O)(=O)c2ccccc2)[C@H](CO)O1)NCc1ccccc1F	0	nt	nt	nt	nt
Cc1cc(C(=O)Nc2cccc3c2O[C@H](CN(C)Cc2ccncc2)[C@H](C)CN([C@H](C)CO)C3=O)n(C)n1	2	nt	nt	nt	nt
C[C@H](CO)N1C[C@H](C)[C@@H](CN(C)C(=O)Cc2ccccc2)OCCCC[C@H](C)Oc2ccc(NC(=O)Cc3ccccc3)cc2C1=O	0	nt	nt	nt	nt
COc1ccc(C(=O)Nc2cc(Cl)ccc2C(=O)O)cc1	29*	-18	23	37	-1
Cc1cccc(NS(=O)(=O)c2ccc(-c3cnc(C4CC4)o3)cc2)c1C	-2	79*	-13	6	367*

Source: PubChem (several laboratories)
